From PubChem BioAssay
hcDAF-12 act = H. contortus DAF-12 activation, primary screen. 1.4% of 370,000 active. activation, % at 6.8 µM. HEK293 hcDAF-12 lit1-tk-luc reporter, luminescence; 0% DMSO, 100% Δ7-dafachronic acid;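 active = activation above the mean of all tested compounds plus 3 SD, cut at about 5.5% in these data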
DAX1 inh-1 = DAX1 (NR0B1) inhibition, primary screen. HEK293T StAR-luciferase reporter, SF-1/DAX-1 repression relief. inhibition, % at 6.8 µM. 1.1% of 370,000 active;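 active = inhibition above the mean over all tested compounds plus 3 SD, cut at about 3.6% in these data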;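 note: higher inhibition means more luminescence from relief of DAX-1 repression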
hgDAF-12 ag = activates the H. glycines DAF-12 receptor ligand-binding domain | HEK293 GAL4-hgDAF12 UAS-luciferase reporter, agonist luminescence; normalized to butyrate control | activation, % at 6.8 µM | 1.8% of 370,000 active;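 active = activation above a cutoff set at the mean of all screened compounds plus 3 SD, cut at about 10% in these data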
ssDAF12 agonist = activators of S. stercoralis DAF-12 nuclear receptor; HEK293 ssDAF-12/GRIP1 lit1-tk-luc reporter, luminescence; % of 3 µM dafachronic acid response; activation, % at 6.8 µM; 1% of 370,000 active; AID 652126;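 active = activation above the mean over all tested compounds plus 3 SD, cut at about 0.9% in these data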
DAX1 inh-2 = NR0B1 (DAX1) inhibition | HEK293 Gal4-DAX1 luciferase reporter, luminescence | AID 504766 | inhibition, % at 6.75 µM | 0.99% of 340,000 active | P51843;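 active = inhibition above the mean over all tested compounds plus 3 SD, cut at about 4.2% in these data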;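 note: inhibition shows as a rise in luminescence from relieved DAX1 repression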
LXR ag = counter-screen for hcDAF-12 agonists: agonists of human LXR-beta | shares compounds with hcDAF-12 act | HEK293 Gal4-LXR tk-luc reporter, luminescence, 24 h; normalized: DMSO 0%, positive control 100% | activation, % at 6.8 µM | 3,400 tested, under 10 active;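 active = mean percent activation of the reporter above a cutoff set as the average over tested compounds plus their standard deviation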
Target sequence (P55055 whole entry, looked up, the tested form may be a part): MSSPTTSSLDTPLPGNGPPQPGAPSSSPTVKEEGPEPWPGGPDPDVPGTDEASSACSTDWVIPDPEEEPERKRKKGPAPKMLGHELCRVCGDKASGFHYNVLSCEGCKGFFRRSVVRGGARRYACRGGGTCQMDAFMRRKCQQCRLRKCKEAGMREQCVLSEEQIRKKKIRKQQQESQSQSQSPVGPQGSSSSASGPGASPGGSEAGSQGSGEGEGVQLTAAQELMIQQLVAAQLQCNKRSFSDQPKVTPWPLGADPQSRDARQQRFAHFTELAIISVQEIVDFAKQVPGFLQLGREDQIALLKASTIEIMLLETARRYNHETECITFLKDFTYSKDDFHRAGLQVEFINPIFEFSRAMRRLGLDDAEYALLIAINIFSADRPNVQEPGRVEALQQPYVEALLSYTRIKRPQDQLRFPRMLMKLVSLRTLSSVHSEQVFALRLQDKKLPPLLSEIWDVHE
hcDAF12 ag = hcDAF-12 agonism, confirmation assay. shares compounds with hcDAF-12 act. HEK293 hcDAF-12 lit1-tk-luc reporter, luminescence; % of Δ7-dafachronic acid response. activation, % at 6.8 µM. 61% of 3,400 active. AID 743032;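 active = mean activation across triplicate tests above the threshold derived from the earlier primary screen, cut at about 5.5% in these data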
Numbers stand for hits; - = inactive; . = not tested or not shown. In the library only some 4.1% were active in any assay of this set; here they are far more common.

SMILES	hcDAF-12 act	DAX1 inh-1	hgDAF-12 ag	ssDAF12 agonist	DAX1 inh-2	LXR ag	hcDAF12 ag
Oc1ccc(-c2nc3ccccc3s2)cc1	7.6	4.2	24	1.3	-	-	8.1
COc1ccccc1C(=O)NNC(=O)c1cccc(F)c1	10.4	3.9	-	1.2	-	-	11.0
CN1N=C(C(=O)N2CCc3c([nH]c4ccccc34)C2c2ccccc2Cl)CCC1=O (centres undefined)	7.8	-	12	1.7	-	-	6.9
CCn1c(SCC(=O)Nc2ccc(C(C)=O)cc2)nc2nc3c(cc2c1=O)COC(C)(C)C3	-	-	-	-	-	.	.
Cc1cccc(C(=O)Nc2nc3ccc(S(C)(=O)=O)cc3s2)c1	-	-	-	-	-	.	.
O=C(O)c1ccc(/C=N/NC(=O)c2ccc(F)cc2)cc1	-	-	-	-	-	.	.
CCCS(=O)(=O)N1CCN(Cc2c[nH]c3ccccc23)CC1	7.2	-	-	1.4	-	-	-
COc1cc(/C=C/C(=O)N2CCN(c3n[nH]c(=O)[nH]c3=O)CC2)cc(OC)c1OC	-	-	-	-	-	.	.
CCNC(=O)N(C)[C@H]1C[C@H]2c3[nH]c4c(-c5cccc(C)c5)cccc4c3CCN2C[C@H]1[C@H](C)O	-	-	-	-	.	.	.
CN(C)S(=O)(=O)c1ccc(C(=O)Oc2ccccc2)cc1	12	-	-	-	-	-	-
Clc1ccccc1-c1nc(-c2ccccc2)n[nH]1	14.7	-	12.5	-	-	-	6.6
CC(Sc1c[nH]c2ccccc12)C(=O)O (centres undefined)	8.5	-	-	-	-	-	-
COc1ccc(N=Cc2[nH]c3ccccc3c2O)cc1	11.9	-	-	-	-	-	9.6
Cc1ccsc1/C=C1\CCc2ccccc2C1=O	12.1	-	-	1.4	-	-	14.0
COc1ccc(C2c3[nH]c4ccccc4c3CCN2C(=O)c2ccc(=O)n(C)n2)c(F)c1 (centres undefined)	6.9	-	-	-	-	-	-
O=C1c2ccccc2S(=O)(=O)c2cc(N3CCN(c4ccccc4)CC3)ccc21	-	-	-	-	.	.	.
Nc1c(C(=O)c2ccccc2)oc2ccc(Br)cc12	9.9	4.3	13	1.3	5.7	-	8.3
Cc1cc(NC(=O)c2ccc3c(c2)C(=O)N(CC(C)C)C3=O)no1	-	-	-	-	-	.	.
COc1cc(C=C2C(=O)OC(C)(C)OC2=O)ccc1OCC(=O)Nc1ccccc1	7.1	-	-	-	-	-	-
Cc1ccc(Cn2cc(CN3[C@H](c4ccccc4)COc4cc(Br)ccc4S3(=O)=O)nn2)cc1	-	-	-	-	.	.	.
O=C(Nc1ccc2c(c1)OCCO2)c1cccc(C(=O)Nc2ccc3c(c2)OCCO3)c1	-	-	-	-	-	.	.
Cc1cc(-c2ccccc2)nc2oc(C(=O)NN)c(N)c12	6.6	-	-	1.2	-	-	-
COc1ccc(/C=N/NC(=O)c2ccncc2)cc1OC	-	-	-	-	-	.	.
Cc1ccc(C(=O)c2oc3ccccc3c2N)cc1	9.5	-	11	-	-	-	9.7
Cc1ccc2oc(C(=O)N(C)Cc3ccc(C)o3)c(C)c2c1	-	-	-	-	-	.	.
SMILES	hcDAF-12 act	DAX1 inh-1	hgDAF-12 ag	ssDAF12 agonist	DAX1 inh-2	LXR ag	hcDAF12 ag
Cc1cc(N(C)C)ccc1N=Nc1ccc(N)cc1	-	-	-	-	-	.	.
Cc1ccsc1/C=N/N=C/c1sccc1C	11	-	17	1.6	-	-	14
CCCNC(=O)C1(C)CCN(C(=O)Cc2ccc3ccccc3c2)C1 (centres undefined)	-	-	-	-	.	.	.
CN(/N=C/c1ccc2c(c1)OCO2)c1ccccc1	9.1	-	11.2	-	-	-	-
Cc1ccc(NC(=O)N2CCCCC2)cc1NC(=O)N1CCCCC1	-	-	-	-	-	.	.
Cc1cc(C(=O)CSc2nnnn2C)c(C)n1CCc1ccc(F)cc1	-	-	-	-	-	.	.
C/C(=N\NC(=S)Nc1cc(S(=O)(=O)N2CCOCC2)ccc1Cl)c1ccc(N2CCOCC2)cc1	-	-	-	-	-	.	.
